Screening results deposited in PubChem by National Center for Advancing Translational Sciences (NCATS).
Cycloheximide cs: counter-screen hit for Shiga toxin inhibitors, cycloheximide; cell reporter, cycloheximide protein synthesis inhibition counterscreen; max response, %; 300,000 compounds, 12% hits; AID 2314; in the data active means max response mostly above about 13%, no sharp cut-off; inactive means mostly below about 14%; further: read at 38.3 µM for the half of the compounds with a filed dose; 0% is about no effect
Pf growth 48h: inhibits P. falciparum growth in the first generation, 48 h; P. falciparum luciferase growth in erythrocytes, 48 h; AID 504832; Potency, µM (doses to about 28.7 µM), for the others: at the highest dose activity change, negative = inhibition, hits mostly inhibitors; 310,000 compounds, 5.9% hits; further: potency means the concentration at half of the fitted maximal effect; on the % scale 0 is the no-effect control and ±100 the full control effect
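Luciferase-expressing parasites in RBCs, 2% Hct / 0.1% parasitemia final; RPMI 1640 + 0.5% Albumax; 37 C, 5% CO2, one generation; luminescence read-out, lower signal = inhibition.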
Shiga toxin inh: blocks Shiga toxin action in Vero cells | Vero cells, Shiga toxin protein synthesis inhibition reporter | 290,000 compounds, 9.2% hits | inhibition, % at 38.7 µM | AID 2315; in the data active means inhibition mostly above about 28%, no sharp cut-off; inactive means mostly below about 43%; further: 0% is about no effect
Pf growth 96h: P. falciparum growth inhibition at 96 hours; P. falciparum luciferase reporter growth, 96 h; Potency, µM (top dose mostly 28.7 µM), without a hit: top-dose activity change, negative = inhibition, hits mostly inhibitors; 320,000 compounds, 6.9% hits; AID 504834; further: potency means the concentration at half of the fitted maximal effect; on the % scale 0 is the no-effect control and ±100 the full control effect
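Two parasite generations (96 h, 37 C, 5% CO2) of compound exposure in infected erythrocytes (0.05% parasitemia, 2% hematocrit). Luciferase-reporter P. falciparum; decreased luminescence indicates inhibited growth, aimed at apicoplast-acting delayed death.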
Active calls of the source: *; i = inactive; ? = inconclusive; . = no result given; [ ] = another dose, or the depositor's remark. An excerpt weighted towards active compounds, which were near 21% of everything screened. Unless noted, the call rests on the fitted dose curve; in most records, active means well fitted inhibition curve with a large enough effect; inconclusive means small, poorly fitted or top-dose-only effect, or another doubt; inactive means no such curve, though single readings can be large or run the other way.

SMILES | Cycloheximide cs | Pf growth 48h | Shiga toxin inh | Pf growth 96h
CCOc1ccc(NC(=O)CSc2nc3ccccc3nc2N2CCCC2)cc1 | -3 | -17% | -6 | 12µM*
NC(=O)CC(NC(=O)c1ccccc1)c1ccc(NCCOc2ccccc2)c([N+](=O)[O-])c1 (stereo not drawn) | -1 | ? | -3 | ?
O=S(=O)(c1ccc2c(c1)OCO2)N1CCN(c2nnnn2-c2ccccc2)CC1 | 36* | ? | 13 | ?
COc1ccccc1NC(=S)NNC(=O)c1ccccc1Br | 27* | 114% | 88* | 45%
Cc1c(N=C2N=C(NC(=O)NC(C)(C)C)c3ccccc32)c(=O)n(-c2ccccc2)n1C | 5 | 13µM* | -17 | ?
NN1C(=O)/C(=C2/Sc3ccccc3N2CCCS(=O)(=O)O)SC1=S | 12 | 9% | 33 | 0%
O=C(Cn1nnc(-c2ccccc2)n1)N/N=C/c1ccco1 | 1 | -19% | 10 | 306%
CCCNC(=O)COc1coc(CN2CCN(c3ccc(F)cc3)CC2)cc1=O | -1 | -3% | -6 | ?
CC(=O)Nc1ccc(S(=O)(=O)Nc2nc3ccccc3nc2Sc2nncn2C)cc1 | 26* | 6% | 117* | .
O=C(CNC(=O)c1ccco1)Nc1ccc(Br)cc1 | 45* | 40% | 61* | 61%
COc1ccc(-n2nnc3c(SC(C(C)=O)C(=O)N(C)C)ncnc32)cc1 (stereo not drawn) | -5 | ? | -6 | ?
CSCC[C@H](NC(=O)[C@H](CCCN=C(N)N)NC(=O)[C@@H]1CCCN1C(=O)[C@H](Cc1ccccc1)NC(=O)[C@H](C)NC(=O)[C@H](CC(C)C)NC(=O)[C@H](Cc1ccc(O)cc1)NC(=O)[C@H](CC(N)=O)NC(=O)[C@@H](N)CCSC)C(N)=O | -4 | . | -15 | .
COc1cccc(OC)c1C(=O)Nc1ccc(S(=O)(=O)N2CCCCC2)cc1 | -5 | -17% | -4 | 3.3µM*
O=C(CSc1nnc(COc2ccccc2F)n1-c1ccccc1)NCc1ccco1 | 19* | ? | 53* | .
CCOc1cc(/C=N/N=C2/NC(=O)C(CC(=O)O)S2)ccc1OCc1ccc(Cl)cc1Cl (stereo not drawn) | -2 | -11% | 24 | 13%
COc1ccccc1OCc1nc2ccccc2[nH]1 | 52* | 164% | 51* | .
CC(C)Oc1cccc(-c2cc(C(=O)N3CCN(S(C)(=O)=O)CC3)c3ccccc3n2)c1 | 37* | ? | 57 | ?
Nc1nc2nc(-c3ccccc3)cc(C(F)(F)F)c2s1 | -1 | -1% | -7 | -5%
N=c1n(CCN2CCOCC2)c2ccccc2n1CC(=O)c1ccc(Cl)c(Cl)c1 | 24* | 12µM* | 11 | 0.47µM*
CCCCN(C(=O)C1CC(=O)N(Cc2ccc(C)cc2)C1)c1c(N)n(CC(C)C)c(=O)[nH]c1=O (stereo not drawn) | 7 | 5% | 1 | 12%
COc1ccc(OC)c(NC(=O)CSc2nnc(CNC(=O)c3ccco3)o2)c1 | -3 | . | 4 | 2.6µM*
OC1(c2ccccc2)CN(c2ccccc2)C2=[N+]1CCS2 (stereo not drawn) | 1 | ? | -10 | ?
CCCSc1ccc([C@@H]2[C@@H]3C(=O)N(C)C(=O)[C@@H]3[C@]3(C(=O)OC)CCCCN23)cc1OC | . | 13µM* | . | ?
CSc1nnc(C)c(=O)[nH]1 | 5 | -18% | -2 | 15µM*
O=C(N/N=C/C(Cl)=C/c1ccccc1)c1ccncc1 | 14 | ? | 3 | ?
SMILES | Cycloheximide cs | Pf growth 48h | Shiga toxin inh | Pf growth 96h
Cc1cc(CN(C)C(=O)C2CCC(=O)N(CCc3cccc(F)c3)C2)on1 (stereo not drawn) | 1 | 5% | 2 | ?
O=C(NCc1ccc2c(c1)OCO2)C1CCN(S(=O)(=O)N2CCCCC2)CC1 | -4 | 11% | -4 | 15%
COc1cccc(-c2ccc3nnc(SCC(=O)Nc4ccc(NC(C)=O)cc4)n3n2)c1 | . | 0% | . | 14%
COc1ccccc1C(CNC(=O)C1CC(=O)N(Cc2ccc(C)cc2)C1)N1CCCC1 (stereo not drawn) | . | 2% | . | 8%
Cc1cc2c(c(=O)n1Cc1ccccc1)C1O[C@](c3ccsc3)(Cc3ccccc31)O2 | -3 | 1.2µM* | i | ?
Cc1ccccc1C1CC(=O)Oc2cc(C)c(Cl)c(C)c21 (stereo not drawn) | -1 | . | i | .
Cc1ccc(C)c(C(=O)COC(=O)CCN2C(=O)C3C4CCC(C4)C3C2=O)c1 (stereo not drawn) | 17 | 8% | -4 | -2%
O=C(NCc1ccccc1)c1csc(-c2cccnc2)n1 | 2 | 9.3µM* | 4 | 31%
Cc1nn(-c2ccccc2)c2sc(C(=O)O)cc12 | 0 | 25% | -2 | .
Cc1cc(C)n2nc(C(=O)N/N=C/c3ccccc3Cl)nc2n1 | 7 | -5% | 18 | -20%
O=[N+]([O-])c1nn(-c2ccc3c(c2)OCCO3)n(O)c1=NC1CCCCC1 | 28* | . | 101 | ?
Cc1csc(Nc2nc(N)c(C(=O)Nc3ccccc3)o2)n1 | 39* | 5%[0.00184 µM] | 98* | 3.3µM*
